# According to PubChem BioAssay (NCI):
# Several values for one entry are separate records, joined by “and”; a condition that tells them apart may be missing. Equal entries are not always repeated. The panel holds about 83,000 compounds, 20% with a hit somewhere; the sample as a whole holds those more often.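 Compound tested at a single concentration for 48 hours in 96-well plates; a percent growth value below 10 was scored as active.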 Activity calls are given as the source filed them.
# Tests used:
# Assay in all cases: NCI-60 one-dose screen, 48 h (100 = growth as untreated, 0 = no growth, -100 = all killed)
# Details in all cases: 10 µM unless noted
# SK-MEL-2 melanoma = tested on: SK-MEL-2 melanoma
# EKVX NSCLC = tested on: EKVX NSCLC
# SN12C renal = tested on: SN12C renal
# UO-31 renal = tested on: UO-31 renal
# TK-10 renal = tested on: TK-10 renal
# ACHN renal = tested on: ACHN renal
# CAKI-1 renal = tested on: CAKI-1 renal
# A498 renal = tested on: A498 renal
# CCRF-CEM leukemia = tested on: CCRF-CEM leukemia
# MOLT-4 leukemia = tested on: MOLT-4 leukemia
# RPMI-8226 leukemia = tested on: RPMI-8226 leukemia
# OVCAR-8 ovarian = tested on: OVCAR-8 ovarian
# OVCAR-5 ovarian = tested on: OVCAR-5 ovarian
# OVCAR-4 ovarian = tested on: OVCAR-4 ovarian
# SK-OV-3 ovarian = tested on: SK-OV-3 ovarian
# IGROV1 ovarian = tested on: IGROV1 ovarian
# OVCAR-3 ovarian = tested on: OVCAR-3 ovarian
# NCI/ADR-RES ovarian = tested on: NCI/ADR-RES ovarian
# HS 578T breast = tested on: HS 578T breast
# SR leukemia = tested on: SR leukemia
SMILES,growth (SK-MEL-2 melanoma),growth (EKVX NSCLC),growth (SN12C renal),growth (UO-31 renal),growth (TK-10 renal),growth (ACHN renal),growth (CAKI-1 renal),growth (A498 renal),growth (CCRF-CEM leukemia),growth (MOLT-4 leukemia),growth (RPMI-8226 leukemia),growth (OVCAR-8 ovarian),growth (OVCAR-5 ovarian),growth (OVCAR-4 ovarian),growth (SK-OV-3 ovarian),growth (IGROV1 ovarian),growth (OVCAR-3 ovarian),growth (NCI/ADR-RES ovarian),growth (HS 578T breast),growth (SR leukemia)
CC(C)(O)Cn1cc(-c2ccc3nc(OC4CC4)ccc3c2)c2c(N)ncnc21,87.8% (inactive),85.8% (inactive) and 49.3% (inactive),87.9% (inactive) and 38.6% (inactive),63.7% (inactive) and 19.2% (inactive),74.2% (inactive) and 55.3% (inactive),86.2% (inactive) and 43.1% (inactive),80.9% (inactive) and 70.1% (inactive),64.9% (inactive) and 21% (inactive),67.2% (inactive) and 38% (inactive),56.6% (inactive) and 17.4% (inactive),55.3% (inactive) and 39.9% (inactive),90.2% (inactive) and 63.6% (inactive),84.7% (inactive) and 48.4% (inactive),96.3% (inactive) and 63.1% (inactive),83.4% (inactive) and 57.9% (inactive),74% (inactive) and 42.2% (inactive),109% (inactive) and 69.8% (inactive),94.9% (inactive) and 67.1% (inactive),,
Clc1ccc(NC(Nc2ccc(Cl)cc2)C(Cl)(Cl)Cl)cc1,85.6% (inactive) and 95.8% (inactive),85.7% (inactive) and 99.3% (inactive),84% (inactive) and 111% (inactive),25.5% (inactive) and 75.1% (inactive),110% (inactive) and 92.3% (inactive),41.6% (inactive),66% (inactive),107% (inactive) and 101% (inactive),95% (inactive),70.3% (inactive) and 89.5% (inactive),95.9% (inactive),93.6% (inactive) and 107% (inactive),79.9% (inactive) and 100% (inactive),82.4% (inactive) and 118% (inactive),100% (inactive) and 98% (inactive),75.3% (inactive) and 103% (inactive),89% (inactive) and 102% (inactive),61.5% (inactive) and 99.4% (inactive),109% (inactive),
O=C1OC(Oc2ccc(Br)cc2)(c2ccccc2)c2ccccc21 (stereo not drawn),74.2% (inactive) and 73.2% (inactive),96.4% (inactive) and 82.2% (inactive),87.8% (inactive) and 98.2% (inactive),72.4% (inactive) and 89.3% (inactive),89.4% (inactive) and 86.2% (inactive),83.6% (inactive) and 80.3% (inactive),17.9% (inactive) and 0.588% (active),80.1% (inactive) and 93.7% (inactive),70.1% (inactive) and 46.1% (inactive),77.4% (inactive),85.8% (inactive),93.9% (inactive) and 93% (inactive),97.3% (inactive) and 110% (inactive),92.1% (inactive),,79.7% (inactive) and 81.3% (inactive),87.4% (inactive) and 68.8% (inactive),90.8% (inactive) and 76.8% (inactive),97.6% (inactive) and 84.7% (inactive),75.4% (inactive)
O=CC(O)C(O)C(O)CO (stereo not drawn),-27.3% (active),114% (inactive),95.5% (inactive) and 109% (inactive),90.7% (inactive) and 78.5% (inactive),125% (inactive) and 107% (inactive),98.7% (inactive) and 98.1% (inactive),106% (inactive) and 117% (inactive),94.8% (inactive) and 109% (inactive),79.8% (inactive) and 98% (inactive),122% (inactive) and 87.4% (inactive),81.9% (inactive) and 122% (inactive),110% (inactive) and 106% (inactive),57.6% (inactive) and 97.7% (inactive),101% (inactive) and 114% (inactive),,105% (inactive),106% (inactive),-41.1% (active) and 106% (inactive),98.4% (inactive) and 106% (inactive),109% (inactive) and 89.6% (inactive)
CNC(=O)c1cccnc1,118% (inactive),110% (inactive),111% (inactive),84.8% (inactive),103% (inactive),104% (inactive),92.1% (inactive),85.6% (inactive),87.9% (inactive),106% (inactive),112% (inactive),100% (inactive),110% (inactive),108% (inactive),,111% (inactive),116% (inactive),97% (inactive),,87.4% (inactive)
Cc1cc(O)c(C(C)C)cc1N,113% (inactive) and 119% (inactive),95% (inactive) and 104% (inactive),114% (inactive),78% (inactive) and 95.5% (inactive),123% (inactive) and 117% (inactive),93.3% (inactive) and 100% (inactive),107% (inactive) and 97.4% (inactive),92.3% (inactive) and 89.7% (inactive),105% (inactive) and 88.4% (inactive),95.2% (inactive) and 103% (inactive),84.3% (inactive) and 92.6% (inactive),99.3% (inactive) and 106% (inactive),101% (inactive) and 103% (inactive),84.5% (inactive),100% (inactive),103% (inactive) and 114% (inactive),76.6% (inactive) and 116% (inactive),102% (inactive) and 98.8% (inactive),,
COc1cc(C(=O)c2ccc3c(c2)OCO3)cc(OC)c1OC,44.6% (inactive) and -28.3% (active),55.7% (inactive) and 61.5% (inactive),47.1% (inactive) and 39.5% (inactive),16.2% (inactive) and 37.6% (inactive),31.7% (inactive) and 27.3% (inactive),39.4% (inactive) and 48.1% (inactive),4.39% (active) and 24.7% (inactive),6.18% (active),19.5% (inactive),40.7% (inactive) and 42.7% (inactive),29.6% (inactive) and 34% (inactive),33.9% (inactive) and 36.5% (inactive),62.3% (inactive) and 63.4% (inactive),80.8% (inactive) and 53.9% (inactive),,11.1% (inactive) and 30.7% (inactive),-38.3% (active) and -26.6% (active),10.9% (inactive) and 25% (inactive),19.2% (inactive) and -19.2% (active),19.8% (inactive) and 12% (inactive)
O=C(Nc1ccc(Br)cc1)c1cc(Br)ccc1O,-30.5% (active) and 13.2% (inactive),11% (inactive) and 13.6% (inactive),6.5% (active) and -10.3% (active),-12.3% (active) and 0.207% (active),9.29% (active) and 1.36% (active),9.36% (active) and -2.71% (active),5.39% (active) and 10.4% (inactive),-12.7% (active) and -34.6% (active),23.4% (inactive) and 3.66% (active),17.4% (inactive) and -33.2% (active),16.9% (inactive) and -8.2% (active),22.5% (inactive) and 20.5% (inactive),30.4% (inactive) and 17.4% (inactive),9.76% (active) and 24.8% (inactive),4.48% (active) and -11.3% (active),13.6% (inactive),-18.3% (active) and -5.1% (active),4.45% (active) and -5.6% (active),-1.71% (active) and -5.35% (active),
Cn1cnc([N+](=O)[O-])c1Sc1ncnc2nc[nH]c12,57.7% (inactive) and 74.8% (inactive),83.3% (inactive) and 109% (inactive),75.8% (inactive) and 83.2% (inactive),63.4% (inactive) and 69% (inactive),52.8% (inactive) and 44.3% (inactive),84% (inactive) and 121% (inactive),49.2% (inactive) and 75.8% (inactive),87.7% (inactive) and 103% (inactive),48% (inactive) and 42.6% (inactive),66.1% (inactive) and 56.6% (inactive),34.1% (inactive) and 36.5% (inactive),50% (inactive) and 75.4% (inactive),61.8% (inactive) and 71.6% (inactive),39.7% (inactive) and 53.2% (inactive),,74.5% (inactive) and 83.4% (inactive),50.8% (inactive) and 39.5% (inactive),67.2% (inactive) and 57.4% (inactive),79.6% (inactive) and 69.1% (inactive),44.9% (inactive)
